An excerpt weighted towards active compounds, which were near 12% of everything screened.
Pf growth 96h = P. falciparum growth inhibition at 96 hour, primary screen for plastid delayed-death inhibitors. P. falciparum luciferase reporter growth, 96 h. Potency, µM (titrated, usually from 28.7 µM), inactives show at the highest dose activity change, negative = inhibition, most hits filed as inhibitors. actives 6.9% (n = 320,000). AID 504834; also: % is scaled to controls: 0 for no effect and ±100 for the full control effect
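Erythrocytes infected with luciferase-expressing P. falciparum were dispensed at 2% hematocrit and 0.05% parasitemia (final), then incubated with compounds 96 hours at 37 C in 5% CO2. Luminescence after detection reagent addition reported growth.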
HCV inh = inhibitors of hepatitis C virus infection; AID 651820; Potency, µM (doses to about 41.8 µM), for the others: at the top dose activity change, negative = inhibition, actives largely listed as inhibitors; actives 3.4% (n = 340,000); Huh7.5.1 HCVcc-Cre infection, luciferase reporter, 44 h; also: % is scaled to controls: 0 for no effect and ±100 for the full control effect
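1,000 cells/well; 4 h culture; + compound; + HCVcc-Cre (~0.5 moi); 44 h; luciferase substrate, RT 15 min; read 15 sec.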
NS1 function inh = inhibitors of influenza NS1 protein function. Potency, µM (highest dose often 46.1 µM), inactives show top-dose activity, positive = more growth. actives 0.4% (n = 270,000). AID 2326; calls by dose curve; also: actives are rising curves; nearly all actives have a fitted effect of over 50% in size
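In this qHTS, NS1 from influenza A is expressed in budding yeast, where it slows growth. Cells are switched from glucose to 2% galactose medium (pH 6.0, -URA), treated with compound, and growth recovery is read at OD600.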
Pf growth 48h = inhibits P. falciparum growth in the first generation, 48 h | P. falciparum luciferase growth in erythrocytes, 48 h | Potency, µM (highest dose often 28.7 µM), for the others: top-dose activity change, negative = inhibition, most hits filed as inhibitors | actives 5.9% (n = 310,000) | AID 504832; also: % is scaled to controls: 0 for no effect and ±100 for the full control effect
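Compounds are pin-transferred into medium, infected erythrocytes (2% hematocrit, 0.1% parasitemia final) are added, and plates sit one parasite generation at 37 C in 5% CO2. Detection reagent is then added and luminescence measured.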
AMA1 RON2 block = inhibitors of Plasmodium falciparum AMA1-RON2 interaction; Potency, µM (doses to about 58.2 µM), inactives show at the top dose activity change, negative = inhibition, usual class: inhibitors; AlphaScreen AMA1-biotinylated RON2 peptide binding; actives 0.2% (n = 360,000); AID 720542;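 also: 0% = vehicle wells and -100% = peptide control; nearly all actives have a fitted effect of over 45% in size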
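AMA1 (3D7) with his tag at 25 nM final met compounds first, then biotinylated RON2 peptide at 25 nM; detection used donor plus acceptor beads, 10 µg/mL apiece, read by AlphaScreen after 30 min at room temperature.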
SARS PLP yeast = blocks SARS-CoV papain-like protease in a yeast assay | S. cerevisiae expressing SARS-CoV PLpro, growth rescue | Potency, µM (doses to about 32.9 µM), for inactives: top-dose activity, positive = growth rescue, most hits filed as activators | actives 0.19% (n = 330,000); calls by dose curve; also: 0% is about no effect; nearly all actives have a fitted effect of over 55% in size
* hit, by the source's call; ? = inconclusive; . = no result given; [ ] = another dose, or the depositor's remark. Unless noted, calls follow the shape of the dose curve; as a rule, active = well fitted curve in the direction sought with a large enough effect; inconclusive = small, poorly fitted or top-dose-only effect, or another doubt; inactive = no such curve, though single readings can be large; an effect the other way counts as inactive or inconclusive. Potency is read from the fitted curve at half-maximal effect.

SMILES	Pf growth 96h	HCV inh	NS1 function inh	Pf growth 48h	AMA1 RON2 block	SARS PLP yeast
COc1cc(/C=C2\SC(=S)N(NS(=O)(=O)c3ccc(C)cc3)C2=O)cc(OC)c1OC	?	-0.4%	1.2%	4.65µM*	12.3%	-1.6%
CCN(CC)C(=O)CCn1nc(-c2ccc(C)cc2)c2ccccc2c1=O	-2.4%	-2.7%	-5.5%	7.38µM*	-11.9%	-0.2%
COc1cc2cc(CN(CCc3cccc(C)c3)C(=S)NCCCN(C)C)c(=O)[nH]c2cc1OC	31.8%	?	2.0%	13.1µM*	-1.6%	0.8%
CCCCn1c(=O)[nH]c(=O)c2c(C(=O)OCC)cc(-c3cccs3)nc21	-19.9%	10µM*	3.9%	0.0%	-2.7%	-3.6%
Nc1nc(Nc2ccccc2F)nc(N2CCCC2)c1[N+](=O)[O-]	126.8%	8.91µM*	-41.2%	99.5%	-2.1%	-2.0%
COc1ccc2[nH]c3nc(SC(C)C)nnc3c2c1	5.22µM*	-18.9%	8.1%	405.0%	-15.9%	2.5%
COC(=O)c1ccc(Cn2c(C)c(C(=O)NCc3cccs3)sc2=O)o1	.	.	.	.	-1.8%	.
CN1CCN(C(=O)CCn2c(=O)c3cccn3c3cccnc32)CC1	13.1µM*	16.2%	3.4%	33.5%	-1.6%	14.4%
CCC1(c2ccccc2)NC(=O)N(CC(=O)Nc2cc(S(=O)(=O)N3CCOCC3)ccc2OC(C)C)C1=O (stereo not drawn)	?	?	.	11.7µM*	-0.4%	0.8%
COc1ccc(CNC(=O)C(=O)NCCC2CCCCN2S(=O)(=O)c2ccccc2)cc1 (stereo not drawn)	?	?	.	11.7µM*	-14.2%	-11.7%
COc1ccc(N2CC(C(=O)Nc3nnc(SCCC4OCCO4)s3)CC2=O)cc1 (stereo not drawn)	13.1µM*	5.2%	-0.6%	?	17.0%	-5.5%
CN(CC(=O)Nc1ccccc1C(=O)NC1CC1)Cc1cccs1	-20.6%	-11.1%	.	-12.1%	30.5%	-3.3%
Cc1ccc(-n2cnc3c(sc4nc(N5CCOCC5)c5c(c43)CCCC5)c2=O)cc1	-8.1%	?	1.6%	?	3.7%	0.4%
Cn1c(SCC(=O)Nc2ccc3c(c2)n(C)c(=O)n3C)nnc1-c1ccncc1	4.8%	19.6%	6.2%	?	-6.8%	1.0%
COc1cc(C(c2nnnn2C2CCCC2)N2CCN(C)CC2)cc(OC)c1OC (stereo not drawn)	61.5%	-3.5%	-2.9%	0.5%	-1.6%	3.6%
CCc1nnc(NS(=O)(=O)c2ccc(NCc3ccccc3O)cc2)s1	3.29µM*	24.0%	-4.9%	17.5%	10.9%	-1.6%
COc1ccccc1NC(=O)CSC1=NC(=O)C(Cc2ccccc2)C(=O)N1 (stereo not drawn)	?	6.8%	9.4%	0.0%	-5.5%	1.1%
CC(C)(C)c1ccc(NC(=O)CSc2n[nH]c(=O)n2-c2cccnc2)cc1	2.2%	-0.7%	9.7%	-4.2%	-4.0%	-0.3%
CN1/C(=C\C(=O)c2ccccc2Cl)c2ccccc2CC1(C)C	36.9%	8.8%	-16.9%	?	?	16.0%
COc1ccc(NCc2cccnc2)cc1	-21.3%	22.6%	19.0%	13.7%	-8.5%	0.2%
Cc1ccc(CNc2ncc(-c3ccccc3)n2C)o1	2.4%	?	-3.7%	21.1%	?	-0.5%
O=C(CN1CCOCCOCCOCC1)Nc1ccccc1	-4.2%	-5.8%	4.7%	.	0.0%	-12.7%
CN(CC(=O)Nc1ccc(F)c(F)c1F)c1cnccn1	?	.	-4.6%	13.1µM*	.	5.7%
O=C(CNC(=O)c1ccco1)Nc1cc(Cl)ccc1N1CCOCC1	.	12.8%	?	?	-16.6%	9.1%
CCc1cccc(N(C)C(N)=Nc2cccc3ccccc23)c1	9.53µM*	-2.5%	-0.4%	13.5µM*	-5.1%	-0.7%
SMILES	Pf growth 96h	HCV inh	NS1 function inh	Pf growth 48h	AMA1 RON2 block	SARS PLP yeast
CC1CCc2c(c3ccccc3n2C(=O)CCl)C1 (stereo not drawn)	-28.3%	?	-41.0%	8.8%	-27.7%	4.1%
CN(CCOc1ccc(Cl)cc1)C(=O)c1cccc(S(=O)(=O)N2CCN(c3ccccc3)CC2)c1	.	3.55µM*	.	.	-8.8%	.
CCOc1ccc(C2/C(=C(/O)c3ccc(S(=O)(=O)N4CCCCC4)cc3)C(=O)C(=O)N2CCCOC)cc1OC (stereo not drawn)	3.7µM*	0.1%	10.4%	?	-9.9%	-3.1%
O=C(O)c1cccc2c1C(=O)c1cc([N+](=O)[O-])ccc1-2	.	-4.0%	.	.	9.8%	.
c1ccc(-c2cnnc(N3CCOCC3)n2)cc1	-14.5%	-19.6%	-2.0%	32.6%	-4.6%	14.5%
Cc1ccc(N2CC(C(=O)Nc3nnc(SCCC4OCCO4)s3)CC2=O)cc1 (stereo not drawn)	?	2.0%	?	?	0.9%	13.2%
O=C(CCc1nc2ccccc2[nH]1)N1CCN(C(=O)c2ccco2)CC1	?	-1.0%[8.37 µM]	-6.0%	14.5%	17.1%	9.9%
FC(F)(F)c1ccc(C2[C@H]3CN(Cc4ccc(-c5ccccc5)cc4)[C@H](c4ccccc4)C34CC2(c2cccnc2)C4)cc1 (stereo partly drawn)	0.415µM*	5.8%	23.0%	3.29µM*	31.8%	0.3%
O=S(=O)(NCCC1=CCCCC1)c1cccc2nsnc12	57.2%	3.7%	-56.7%	3.7µM*	-7.8%	4.9%
Cc1ccc(OCc2nnc(SCC(=O)O)n2-c2ccccc2)cc1	.	22.5%	.	.	-0.4%	.
CCc1nnc(NC(=O)CCNC(=O)c2ccco2)s1	2.5%	24.6%	4.0%	?	-10.7%	3.0%
COc1cc(CNC(C)C23CC4CC(CC(C4)C2)C3)ccc1OCC(=O)NC(C)(C)C (stereo not drawn)	-0.7%	?	7.2%	10.4µM*	-12.0%	-0.6%
CCC(=O)N1CCCc2cc(S(=O)(=O)N3CCCc4ccccc43)ccc21	-6.8%	10µM*	-43.1%	?	?	-2.9%
CCCCC[C@@H]1C=C(C(=O)O)[C@H](c2ccc(OC)c(OC)c2)N1S(=O)(=O)c1ccc(C)cc1	.	29.9%[8.37 µM]	.	.	10.9%	-1.0%
Cc1oc2c(CN3CCCCC3C)c(O)ccc2c(=O)c1-c1ccc(Br)cc1 (stereo not drawn)	13.1µM*	-20.1%	-0.6%	13.1µM*	-3.5%	-0.5%
Cc1ccc(NC(=O)COc2coc(CN3CCc4ccccc43)cc2=O)c(C)c1	-18.3%	?	.	?	-15.0%	-2.6%
Cc1ccc(S(=O)(=O)N2CCN(C(C)C(=O)Nc3ccccc3-c3ccccc3)CC2)cc1 (stereo not drawn)	7.38µM*	?	8.9%	9.28µM*	-4.8%	17.5%
COC(=O)CSC1=C(C#N)C(c2ccc3c(c2)OCO3)C2=C(CCCC2=O)N1 (stereo not drawn)	?	-10.3%	2.6%	-16.5%	5.8%	-3.8%
OC1(c2ccc(Br)cc2)CCN(Cc2cccc(Br)c2)CC1	4.65µM*	-17.2%	-18.1%	?	-12.9%	-4.0%

High-throughput results deposited in PubChem BioAssay by National Center for Advancing Translational Sciences (NCATS).
